Results on 20 compounds are retold here after PubChem BioAssay (NCI).

Test [1] is described as follows: NCI Yeast Anticancer Drug Screen. Data for the rad50 strain (AID 155).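 Note: 0% = growth of vehicle-only cultures of the same strain.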 The conditions noted are these: S. cerevisiae rad50 strain growth inhibition; at 50.0 µM; active compounds read high. In a few lines: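 Readout: growth inhibition relative to vehicle-treated cultures. Compound exposure was carried out in a genetically defined yeast strain deficient in DNA damage repair.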

Test [2] in a line: NCI Yeast Anticancer Drug Screen. Data for the mec2-1 strain (AID 157). The settings on record: S. cerevisiae mec2-1 strain, at 50.0 µM, active compounds read high. In outline: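 Compounds were applied to mec2-1 yeast cells. Their growth was then compared with that of vehicle-treated cultures to give growth inhibition.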
Test [3] can be described thus: NCI Yeast Anticancer Drug Screen. Data for the sgs1 mgt1 strain (AID 161).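 Note: 0% = growth of cultures given vehicle only.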 The conditions noted are these: S. cerevisiae sgs1 mgt1 strain, at 50.0 µM, active compounds read high. In outline:
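Growth of a repair-deficient yeast mutant was monitored after compound treatment and expressed as inhibition relative to vehicle-treated cultures.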

Test [4] in a line: NCI Yeast Anticancer Drug Screen. Data for the cln2 rad14 strain (AID 165).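 Note: 0% = growth equal to vehicle treated cultures.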 The conditions noted are these: S. cerevisiae cln2 rad14 strain, at 50.0 µM, active compounds read high. In outline:
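Strain: cln2 rad14 yeast, altered in cell cycle control and DNA damage repair. Read-out: growth inhibition vs vehicle.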

A short description of test [5]: NCI Yeast Anticancer Drug Screen. Data for the bub3 strain (AID 167). The conditions noted are these: S. cerevisiae bub3 mutant strain, at 50.0 µM, active compounds read high. In a few lines: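 Readout: yeast growth inhibition, expressed relative to vehicle-only wells. The test organism is a mutant strain from a panel with lesions in DNA repair or checkpoint genes.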
Test [6] is described as follows: NCI Yeast Anticancer Drug Screen. Data for the mlh1 rad18 strain (AID 175). The conditions noted are these: S. cerevisiae mlh1 rad18 strain growth inhibition; at 50.0 µM; active compounds read high. In outline: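 A repair-deficient yeast strain is exposed to test compound, and growth is scored relative to vehicle-treated controls.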

Compounds without any hit were thinned out: in the full panel of roughly 79,000, 15% have a hit. A number with no mark means an inactive call. Activity calls are given as the source filed them. Cut-off read from the data, not from the text of the source: active = growth inhibition above about 70%; inactive = the rest. Where a SMILES comes first, the peptide text is derived from it. The star is where a group is joined. Boc = CC(C)(C)OC(=O)*; tBu = CC(C)(C)*

In the case of `CC(=O)N(C)c1ccc(Nc2cc(S(=O)(=O)O)c(N)c3c2C(=O)c2ccccc2C3=O)cc1`, the growth inhibition is -20.2% in test [1]; -14.1% in test [2]; -27.4% in test [3]; -13.8% in test [4]; -37.3% in test [5]; -4.25% in test [6].
Turning to `COc1ccc(C2(C(OC)OC)NC(=O)NC2=O)cc1` (stereo not given), the growth inhibition was -26.8% in test [1]; -4.1% in test [2]; -8.8% in test [3]; 35.4% in test [4]; -0.7% in test [5]; -8.85% in test [6].
Turning to `CCOC(=O)C(C#N)(Cc1ccccc1CC(C#N)(NC(C)=O)C(=O)OCC)NC(C)=O` (stereo not given), the growth inhibition in test [1] is -4.9%; in test [2] it was -0.25%; in test [3], -10.1%; in test [4], -0.3%; in test [5], -3.4%; in test [6] it was 10.7%.
Regarding `O=[N+]([O-])c1ccc(Cl)c(N=Nc2ccccn2)c1`, the growth inhibition is 20.2% in test [1]; -14.9% in test [2]; 21.4% in test [3]; -36.9% in test [4]; -10% in test [5]; 18.6% in test [6].
On to `COc1cc2c(cc1OC)C1(c3ccccc3)ON=C(c3ccccc3)N1CS2` (stereo not given), for which the growth inhibition in test [1] was -14.1%; in test [2], -12.4%; in test [3] it was 8.95%; in test [4] it was -32.4%; in test [5], -7.05%; in test [6], -11.1%.
With `C[C@@H]1Nc2ccccc2[C@H]1C`, the growth inhibition in test [1] was -25.6%; in test [2] it was -37.5%; in test [3], -53.1%; in test [4], 7.75%; in test [5], -42.6%; in test [6] it was -8.1%.
Take `CC(C)(C)C1=Cc2cc3cc(C(C)(C)C)[nH]c(=O)c3cc2S(=O)(=O)N1`: the growth inhibition was -23.2% in test [1]; -22.6% in test [2]; -14.4% in test [3]; 3% in test [4]; 5.4% in test [5]; -20.9% in test [6].
Consider `CC(C)(C)OC(=O)N(CCCCN(CCCNC(=O)C(F)(F)F)C(=O)OC(C)(C)C)CCCNC(=O)C(F)(F)F`, for which the growth inhibition was -14.9% in test [1]; 4.75% in test [2]; -14.3% in test [3]; 3.15% in test [4]; 4.6% in test [5]; -32% in test [6].
Turning to `S=c1sc2c(Cl)ncnc2n1-c1ccccc1`, the growth inhibition in test [1] was 1.55%; in test [2], 24.4%; in test [3], 13.2%; in test [4] it was 11.8%; in test [5], 9.7%; in test [6], 5.6%.
For the compound `Nc1ncnc2c1nnn2C1C=CC(CP(=O)(O)O)C1` (stereo not given), the growth inhibition was 2.65% in test [1]; 8.25% in test [2]; 12.9% in test [3]; 13.2% in test [4]; -4.5% in test [5]; 27.7% in test [6].
As to `CC(OC(C)(C)C)C(NC(=O)C(N)CCCCNC(=O)OC(C)(C)C)C(=O)NC(Cc1ccccc1)C(=O)O` (stereo not given) (H-Lys(Boc)-Thr(tBu)-Phe-OH; configuration not given here), the growth inhibition in test [1] was -37.3%; in test [2] it was -11.6%; in test [3], -39.4%; in test [4], -14.8%; in test [5] it was -5%; in test [6], -15%.
As to `Cc1c2ccccc2c(CN(C)CC(=O)NCC(=O)NCC(=O)O)c2ccccc12`, the growth inhibition in test [1] is 97.5% (active); in test [2], 97.7% (active); in test [3] it was 97.5% (active); in test [4] it was 97.5% (active); in test [5], 98.2% (active); in test [6], 98.5% (active).
For the compound `Cc1cccnc1Nc1ncccc1C`, the growth inhibition is 13.8% in test [1]; -18.8% in test [2]; 10.9% in test [3]; 14.3% in test [4]; 8.3% in test [5]; 10.8% in test [6].
For the compound `Cc1nn2c(=O)n(-c3cccc(-n4nnc5c(-c6ccccc6)c(C)nn5c4=O)c3C)nnc2c1-c1ccccc1`, the growth inhibition in test [1] was 33.9%; in test [2], 40.4%; in test [3], 30.2%; in test [4], 46.1%; in test [5], 43.2%; in test [6], 43.9%.
With `CCC1(CC)COC2(CCC(C)CC2)OC1`, the growth inhibition in test [1] is -6.4%; in test [2], -2.95%; in test [3], -5.05%; in test [4], -16.1%; in test [5], -14.7%; in test [6], 7.5%.
Regarding `N#CC1C(=O)NC(=S)NC1c1ccc2c(c1)CCC2` (stereo not given), the growth inhibition in test [1] was -12.9%; in test [2], -6.7%; in test [3], -22.9%; in test [4], -18.8%; in test [5], -7.15%; in test [6] it was 4.1%.
As to `C(=NCCSSCCN=Cc1ccccc1)c1ccccc1`, the growth inhibition in test [1] was 12.1%; in test [2], 10.3%; in test [3] it was 18.6%; in test [4], 10.1%; in test [5] it was -12.1%; in test [6] it was 21.6%.
Consider `CC(C)(C#N)NC(=O)NC(C)(C)C(N)=O`, for which the growth inhibition in test [1] is -4.1%; in test [2] it was 2.25%; in test [3], -3.25%; in test [4], -50.2%; in test [5], 9.5%; in test [6] it was -1.4%.
Take `CCOC(=O)C(/C=N/C(=S)Nc1c(C)cccc1C)=C(/O)c1ccccc1`: the growth inhibition was -50.3% in test [1]; -21.6% in test [2]; -26.1% in test [3]; -18.6% in test [4]; -21.2% in test [5]; -33.4% in test [6].
Regarding `O=C(/C=C/c1ccc2c(c1)OCO2)CC(=O)/C=C/c1ccc2c(c1)OCO2`, the growth inhibition in test [1] was 3.5%; in test [2], 19.6%; in test [3] it was 11.3%; in test [4] it was 7.15%; in test [5], -4.3%; in test [6], -15.6%.
